Only some compounds are listed: those with a hit (about 2% of all), similar ones and a draw of the others.
Yeast superoxide: yeast age-related superoxide inhibition as caloric restriction mimetic; S. cerevisiae aged cells, superoxide DHE fluorescence; hits give low values; superoxide response (% of plate mean), % at 10 µM; 0.18% of 330,000 active;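 active = superoxide response under a set limit, about three screen SD below normal, cut at about 65% in these data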;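 also: yeast aged for seven days with compound at 30 °C before DHE staining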
Calb FLC: affects C. albicans growth with fluconazole; C. albicans CaCi-2 (fluconazole-resistant clinical isolate) + fluconazole, Alamar Blue growth, 48 h; growth inhibition, % (test concentration not listed); 0.57% of 300,000 active;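 active = growth inhibition above about 58% in most replicates, limit read from the data, passing the limit was not always enough; inconclusive = exactly half the replicates above a set limit; inactive = most replicates below a set limit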;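 also: all wells also contain fluconazole at 8 µg/ml as a sub-toxic cotreatment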
SKKanGAS inh: SKKanGAS growth inhibition; S. pyogenes SKKanGAS, kanamycin growth, BacTiter-Glo, 6 h; inhibition, % at 7.5 µM; 1.3% of 300,000 active; AID 1662;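 active = mean replicate score, as percent of positive control median, at least 50; inconclusive = mean below 50 but one replicate at or above 50; inactive = mean and every replicate below 50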;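 also: strain carries kanamycin resistance gene driven by streptokinase promoter and grows in 40 µg/ml kanamycin; loss of luminescence reflects streptokinase promoter inhibition or plain growth inhibition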
PolyA inhibitor: inhibitors of polyadenylation in S. cerevisiae | S. cerevisiae SKY197-pL101 polyadenylation reporter, beta-gal luminescence; efflux-impaired pdr1/pdr3 knockout yeast; score 100 = 6 SD above DMSO | 0.02% of 300,000 active | activity score, % at 12 µM;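 active = lowest replicate activity score at least 50, where 100 means six control SD above control mean; inconclusive = lowest score under 50 but half or more replicates reach 50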;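 also: yeast exposed to compound for 9 h at 30 °C; higher score means more reporter readthrough which indicates perturbed polyadenylation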
Platelet DG rel: platelet dense granule release activity | human platelet-rich plasma, SFLLRN dense granule ATP release, luminescence | inhibition, %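 (compounds screened at 7.5 µM in platelet-rich plasma)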 | 0.22% of 300,000 active;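 active = mean replicate score, as percent of positive control, at or above 50; inconclusive = mean below 50 but at least one replicate at or above 50; inactive = mean and every replicate below 50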
Numbers stand for hits; – = inactive; ? = inconclusive; · = not tested or not shown.

SMILES	Yeast superoxide	Calb FLC	SKKanGAS inh	PolyA inhibitor	Platelet DG rel
COc1ccc(-c2cc(C(F)(F)F)nc(S(=O)(=O)CCC(=O)N3CCOCC3)n2)cc1	–	–	–	–	134
Cc1ccc2nc(NC(=O)CSc3nncc(=O)n3N)sc2c1	–	–	–	–	–
CCOC(=O)c1[nH]c2ccc(F)cc2c1NC(=O)c1ccccc1C(=O)O	–	85.1	84.4	–	–
CN1CCN(C(=O)c2ccc3c(c2)NC(=O)/C(=C/c2ccccc2)S3)CC1	–	–	–	–	–
N#Cc1ccccc1CN1C(=O)S/C(=C/c2cccn2-c2ccc(C(=O)O)cc2)C1=O	–	–	57	–	–
Oc1ccc(/C=N\Nc2cc(N3CCOCC3)nc(N3CCOCC3)n2)c(O)c1	–	–	–	–	–
CC[C@@]12C(=O)N(c3ccc(OC)cc3)C(=O)N1[C@H](c1ccc(Cl)cc1)[C@@H]1C(=O)N(C3CCCCC3)C(=O)[C@@H]12	–	–	–	–	–
N/C(=N\OC(=O)c1ccc2ccccc2c1)c1ccncc1	–	–	–	–	–
O=S(=O)(/N=C(/Nc1cccc2ccccc12)c1ccccc1)c1cccs1	–	–	–	–	–
CCC[C@@H]1C[C@@H](C(=O)N[C@@H](C2O[C@H](SC)[C@H](O)[C@@H](O)[C@H]2O)[C@H](C)Cl)N(C)C1 (stereo partly specified)	–	·	104	–	–
O=c1cc2oc3cc(O)c(O)cc3c(-c3ccccc3[N+](=O)[O-])c-2cc1O	–	88	50	–	–
COc1ccc(/C=C/C(=O)NC(=S)NNC(=O)c2cnccn2)cc1	31	–	80	–	–
COc1ccc(-c2csc(-c3cccs3)n2)c(OC)c1	–	–	–	–	–
O=c1c2cc(N3CCOCC3)ccc2[nH]c(=S)n1CCc1ccccc1	–	–	84	–	–
Cc1cc(C)c(S(=O)(=O)c2ccc(Cl)cc2C)c(Cl)n1	–	–	–	–	–
CC(C)(C)c1ccc(N2C(=O)CSC2c2cccnc2)cc1 (stereo unspecified)	–	–	–	–	–
O=C(O)c1cnc(-c2ccccc2)nc1Sc1ccccc1Cl	–	96	–	–	–
CN(c1ccc(OCC(=O)Nc2cc(Cl)ccc2C(=O)O)cc1)S(=O)(=O)c1ccc(F)cc1	59.2	·	·	·	·
Cc1cccc(N=Nc2c(N)n[nH]c2-c2ccc(Cl)cc2)c1	–	–	–	–	–
CC(C)c1nc(N2CCN(C(=O)c3ccco3)CC2)c2c3c(sc2n1)CCCC3	–	89.4	–	–	–
COc1cccc(/C=N\NC(=O)c2ccc(Cn3cc(Br)c([N+](=O)[O-])n3)o2)c1O	–	102	–	–	–
O=C(NNC(=O)c1ccc(-c2ccccc2)cc1)Nc1ccc(F)cc1F	–	–	–	–	–
CC(NC(=O)Cn1cccc1C(=O)c1ccccc1)c1ccc2c(c1)OCCO2 (stereo unspecified)	–	–	–	–	–
CCCCC(=O)NC(c1ccco1)c1cc(Cl)c2cccnc2c1O (stereo unspecified)	–	111.8	51.7	–	–
N#CCSc1ccc2nc(-c3ccccc3)cn2n1	–	–	–	–	–
SMILES	Yeast superoxide	Calb FLC	SKKanGAS inh	PolyA inhibitor	Platelet DG rel
C/C(=N\NC(=O)c1ccc(O)cc1)c1cccc(NC(=O)c2ccccc2C)c1	–	–	?	–	–
CC(/C=C1\SC(=S)N(CCCC(=O)Nc2ccc(C(=O)O)cc2)C1=O)=C\c1ccccc1	–	–	121	–	–
CCS(=O)(=O)N1Cc2ccccc2CC1C(=O)Nc1cccc(S(=O)(=O)N(C)C)c1 (stereo unspecified)	–	–	–	–	–
Cc1ccccc1OCC(=O)NNC(=S)NC(=O)c1ccco1	–	–	114.6	–	–
Cc1noc2ncnc(Sc3ccc(Cl)cc3)c12	–	85.7	–	–	–
Cc1[nH]n(C(N)=S)c(=O)c1N=Nc1ccc(S(=O)(=O)N2CCCCCC2)cc1	–	103.5	–	–	–
COc1ccc(CNC(=O)CN(C(=O)c2snc(C(N)=O)c2N)c2ccccc2F)cc1	–	–	–	–	–
CCCOC(=O)c1ccc(Oc2c(-c3ccc(OCC)cc3O)n[nH]c2C)cc1	–	–	62	–	–
O=C(/C=C/c1ccc(Br)cc1)NC(=S)NNC(=O)c1ccco1	–	–	106	–	–
Cc1ccc(-c2nc3cc(NS(=O)(=O)c4ccc(C)cc4)ccc3o2)cc1	–	–	85	–	–
Cc1cc(Nc2ccccc2)n(-c2ccccc2)n1	–	–	–	–	–
Cc1ccc2c(c1)c(N=Nc1cccc(C(=O)O)c1)c(O)n2C	–	–	–	–	–
COc1cc(OC)c(NC(=O)c2cc(S(=O)(=O)N3CCOCC3)cn2C)cc1Cl	–	–	–	–	69
O=c1[nH]c2ccc(Cl)cc2c(-c2ccccc2)c1SC(=S)N1CCOCC1	–	–	84.0	–	–
COc1c(N2CCN[C@H](C)C2)c(F)cc2c(=O)c(C(=O)O)cn(C3CC3)c12	–	·	101.4	–	–
O=C(c1cc(-c2ccc(Br)cc2)nc2ccccc12)N1CCN(c2ccccc2O)CC1	–	–	58.7	–	–
O=C(Nc1ccc(Cl)cc1)N1CCN(c2ccc3nnc(-c4ccc(F)cc4)n3n2)CC1	–	–	63.3	–	–
CCOc1ccc(NC(=S)NC(=O)c2cncc(Br)c2)cc1	–	–	–	–	–
CCOC(=O)c1csc(Nc2nc3ccc(F)cc3s2)n1	–	–	53	–	–
Cc1cc(NC(=O)c2c(F)cccc2Cl)n(-c2nc3ccccc3[nH]2)n1	–	109	118	–	–
Cn1c(SCC(=O)NC2CCCC2)nnc1-c1ccco1	–	–	–	–	–
CC(C)(C)c1nnc(NC(=O)CCS(=O)(=O)Cc2ccccc2)s1	–	–	–	–	–
O=C(Nc1nnc(C2=COCCO2)o1)c1cccc([N+](=O)[O-])c1	–	–	–	–	–
O=C(Oc1cccc2cccnc12)c1cccc([N+](=O)[O-])c1	–	–	–	–	–
COC(=O)CCCC(=O)N1CCCC(N(C)CCc2ccccc2)C1 (stereo unspecified)	–	–	–	–	–
SMILES	Yeast superoxide	Calb FLC	SKKanGAS inh	PolyA inhibitor	Platelet DG rel
COC(=O)c1ccc(NC(=S)NC(=O)c2c(-c3ccccc3)noc2C)cc1	–	–	–	–	–
COc1ccccc1Oc1ccc(Oc2ccccc2OC)cc1	–	–	–	–	–
COc1ccc(N2C(N)=NC(N)=NC2(C)C)cc1	–	–	73	–	–
COc1ccccc1CNC(=O)c1ccc(NC2=NC3CS(=O)(=O)CC3S2)cc1 (stereo unspecified)	–	–	–	–	–
CCCCCCc1c(C)nc(-n2[nH]c(C)c(CCO)c2=O)[nH]c1=O	–	93	–	–	–
C#CCCc1ccccc1/C=[N+](/C)[O-]	–	·	·	·	·
CS(=O)(=O)N(CC(=O)Nc1ccc(Br)cc1)C1CCCCC1	–	–	–	–	–
Cn1cccc1CC(=O)NNC(=S)Nc1ccc(Cl)cc1Cl	–	–	–	–	–
